# According to PubChem BioAssay (NCATS):
# Results filed as inconclusive are left out. Calls of active or inactive are those of the source. Unless noted, the rule behind the calls is not given here.
# Tests used:
# [1] = qHTS Assay for Identifying Gametocytocidal Compounds (AID 743244; active = well fitted curve in the direction sought with a large enough effect; an effect the other way counts as inactive or inconclusive; note: potency is the fitted concentration of half-maximal effect;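 for max response: % is set by controls: 0 for no effect and ±100 for the full control effect; actives lower the fluorescent signal which means gametocytes are killed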); settings: P. falciparum 3D7 stage III-V gametocytes, alamarBlue, 72 h; max response: stronger effect = lower value
# Method in brief: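 In this qHTS viability screen, late-stage 3D7 gametocytes are incubated with compound for 72 h, then with alamarBlue for 24 h; reduced resorufin fluorescence marks killing.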
# [2] = qHTS profiling for inhibitors of Plasmodium falciparum (3D7) proliferation (AID 743322);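 note: infected erythrocytes exposed to compound for 72 h before lysis; 100% = DMSO vehicle wells and 0% = 0.29 µM artemisinin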; settings: P. falciparum 3D7 proliferation; at 28.7 µM (top of the series)
# Method in brief: (§1)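 Parasite DNA was quantified by SYBR Green I fluorescence (ex 485, em 535 nm) after overnight lysis in saponin/Triton buffer at room temperature. Cultures at 0.3% parasitemia and 2.5% hematocrit were first exposed to compound for 72 h at 37 C; signals were normalised to artemisinin (0.29 uM) and vehicle wells.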
# [3] = qHTS profiling for inhibitors of Plasmodium falciparum (DD2) proliferation (AID 743323); settings: lower = more inhibition; at 28.7 µM (top of the series)
# Method in brief: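 P. falciparum Dd2-infected erythrocytes (0.3% parasitemia, 2.5% hematocrit) exposed 72 h at 37 C, 5% CO2. Lysis with SYBR Green, overnight at room temperature, fluorescence 485/535 nm; normalized to 0.29 uM artemisinin and DMSO.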
# [4] = qHTS profiling of the MIPE4 collection as inhibitors of Plasmodium falciparum (3D7) proliferation (AID 743344);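 note: scaled between DMSO vehicle wells and 0.29 µM artemisinin as full inhibition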; settings: P. falciparum 3D7 in erythrocytes, SYBR Green DNA fluorescence, 72 h; at 28.5 µM (top of the series) unless noted
# Method in brief: as §1
# [5] = qHTS profiling of the MIPE4 collection as inhibitors of Plasmodium falciparum (DD2) proliferation (AID 743345); settings: P. falciparum Dd2 in erythrocytes, SYBR Green DNA, 72 h; at 28.5 µM (top of the series) unless noted
# Method in brief: as §1
# [6] = qHTS profiling of the MIPE4 collection as inhibitors of Plasmodium falciparum (DD2) proliferation (Rep 2) (AID 743346); settings: P. falciparum Dd2 in erythrocytes, SYBR Green DNA, 72 h; at 28.5 µM (top of the series) unless noted
# Method in brief: as §1
# [7] = qHTS profiling of the MIPE4 collection as inhibitors of Plasmodium falciparum (HB3) proliferation (AID 743347);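 note: plate controls were DMSO vehicle wells for no effect and artemisinin wells for full effect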; settings: P. falciparum HB3 in erythrocytes, SYBR Green DNA, 72 h; at 28.5 µM (top of the series) unless noted
# Method in brief: as §1
# [8] = High-throughput drug toxicity screening in the BPDCN cell line Gen2.2 (AID 1224824); settings: Gen2.2 BPDCN cells; at 45.8 µM (top of the series) unless noted;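 note: cells exposed to compounds for 48 h before reading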
# Method in brief: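 Readout is ATP luminescence from Gen2.2 cells after two days of drug exposure in serum-containing medium at 37 °C. Values express percent activity, with vehicle defining full signal and 9.2 uM bortezomib defining zero.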
# [9] = High-throughput drug toxicity screening in the BPDCN cell line Cal-1 (AID 1224825); settings: Cal-1 BPDCN cell viability, qHTS; at 45.8 µM (top of the series) unless noted;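 note: cells exposed to compounds for 48 h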
# Method in brief: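 Percent activity derived from CellTiter-Glo luminescence, scaling DMSO to 100% and 9.2 uM final bortezomib to 0%. BPDCN Cal-1 cells (500/well, RPMI plus 10% FBS) incubated with compounds 48 hours at 37C before reading.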
# [10] = qHTS assay for measurement of the activity of small molecule inhibitors on Zika virus induced Caspase-3 activity in human iPSC derived neural progenitor cells (hNPCs) (AID 1224857; active = well fitted curve in the direction sought with a large enough effect; an effect the other way counts as inactive or inconclusive; note: % of control where 0% means no effect; nearly all actives have a fitted effect of over 65% in size)
# Method in brief: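 In medium with heparin 2 ug/ml and cyclopamine 2 uM, hNPCs (350 cells/well) received compound for one hour and then Zika virus at 2 FFU/cell; caspase activity was measured by Caspase-Glo 3/7 luminescence 6 h post-infection.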
# [11] = qHTS assay for measurement of the activity of small molecule inhibitors on Zika virus induced Caspase-3 activity in human astrocytoma cells (AID 1224859; active = well fitted curve in the direction sought with a large enough effect; an effect the other way counts as inactive or inconclusive;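 note: plate controls were ZIKV-infected untreated cells for no effect and uninfected cells for full effect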)
# Method in brief: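 A cell-based luminescent caspase-3/7 assay used SNB-19 cells infected with ZIKV (2 FFU/cell) for 6 h following 1 h compound pretreatment.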
# [12] = qHTS profiling for inhibitors of Plasmodium falciparum (HB3) proliferation (AID 743324; active = well fitted curve in the direction sought with a large enough effect; an effect the other way counts as inactive or inconclusive;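 note: 100% = DMSO vehicle wells and 0% = artemisinin-treated control wells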); settings: Plasmodium falciparum HB3 blood-stage proliferation; at 28.7 µM (top of the series)
# Method in brief: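 SYBR Green fluorescence (485 ex/535 em) of lysed cultures, incubated overnight at room temperature in the dark, quantifies parasite DNA. Infected erythrocytes at 0.3% parasitemia and 2.5% hematocrit were exposed 72 h; values normalized to DMSO and 0.29 uM artemisinin controls.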
SMILES,max response [1],remaining parasite growth % (stronger effect = lower value) [2] [%],"activity, percent of control [3] [%]","parasite growth, % of DMSO control [4] [%]","parasite growth remaining, % of DMSO control (lower = more inhibition) [5] [%]","parasite growth, % of control (lower = inhibition) [6] [%]","growth, % of control [7] [%]","cell viability, % of control (lower = more cytotoxic) [8] [%]",viability (% of control) [9] [%],Potency [10],Potency [11],Potency [1],"remaining proliferation (% of control), lower = more inhibition [12] [%]"
COc1cc2c(Nc3ccc(NC(=O)c4ccccc4)cc3)ncnc2cc1OCCCN1CCOCC1,-17.9% (inactive),2.34,15.5,10.3,21.6,30,8.34,4.68,2.4,inactive,inactive,–,–
CCCCc1nc2cc(C=CC(=O)NO)ccc2n1CCN(CC)CC,–,–,-0.413,4.71,7.36,7.61,4.84,53.2,7.58,inactive,inactive,3.72 µM (active),-0.411
Nc1nc(-c2nn(Cc3ccccc3F)c3ncccc23)nc(N)c1N1CCOCC1,-6.3% (inactive),–,–,28.3,–,–,–,199,101,inactive,inactive,–,–
CC(=O)OCCN1C(=O)c2c(C)nc3ccc(S(=O)(=O)N4CCOCC4)cc3c2C1=O,15.6% (inactive),–,97.6,365,102,86.6,666,69.9,47.9,inactive,inactive,–,103
O=C(C=Cc1c(C(=O)O)[nH]c2cc(Cl)cc(Cl)c12)Nc1ccccc1,20.3% (inactive),–,103,157,107,159,188,115,98.9,inactive,inactive,–,99.1
CN1c2cc(O)c(N=NC(N)=O)cc2CC1S(=O)(=O)O (configuration not stated),13% (inactive),–,–,–,–,19.7,–,170,126,inactive,inactive,–,–
O=C(O)c1ccc2cc(-c3ccc(O)c(C45CC6CC(CC(C6)C4)C5)c3)ccc2c1,9.89% (inactive),–,10.6,13.5,40,25.3,11.7,30.9,7.6,inactive,inactive,–,–
Nc1nc(Nc2ccc(S(N)(=O)=O)cc2)nn1C(=O)c1c(F)cccc1F,–,–,9.84,16.5,11.8,14.1,9.06,13.3,6.01,inactive,inactive,11.8 µM (active),–
CC(C)=CCCC(C)=CCCC(C)=CCSc1ccccc1C(=O)O,2.41% (inactive),–,118,22.6,25.3,33.1,15.5,9.26,19,inactive,inactive,–,92
